# High-throughput results (PubChem)
# This is a sample that favours compounds with a hit; in the whole collection about 3% have one here.
# SENP6 inh = blocks the human protease SENP6 | Q9GZR1 | Recombinant SENP6 catalytic domain, aminoluciferin luminescence | inhibition, % at 10 µM | 330,000 tested, 1.8% active;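 active means inhibition above about 50% at the single tested dose, limit read from the data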;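 further: plate controls were DMSO wells with enzyme for no effect and DMSO wells lacking enzyme for full effect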
# SENP8 block-1 = blocks the human protease SENP8; Q96LD8; purified SENP8, Z-RLRGG-aminoluciferin cleavage, luminescence; inhibition, % at 10 µM; 330,000 tested, 1.2% active; AID 2540; in the data active means inhibition above about 50%
# SENP8 block-2 = SENP8 (human) protease inhibition | recombinant SENP8, Nedd8 substrate fluorescence | AID 602440 | inhibition, % at 20 µM | 360,000 tested, 0.64% active; in the data active means inhibition mostly above about 40%, no sharp cut-off; inactive means mostly below about 27%
# TRAIL sens C8 = sensitizes caspase-8 expressing cells to TRAIL; NB7+C8 cells + TRAIL, ATPlite viability luminescence; inhibition (viability loss, TRAIL sensitization), % at 10 µM; 360,000 tested, 1% active; AID 624354;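 active means compounds causing at least 50% loss of cell viability in the single-dose screen, relative to plate controls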
# PPC-1+TRAIL kill = kills PPC-1 cancer cells in the presence of TRAIL; PPC-1 cells + TRAIL, ATPLite viability luminescence; cell killing (% activity), % at 4 µM or 5 µM; 220,000 tested, 0.41% active; AID 1443;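 active means cell killing above 50% in the first pass at 4 µM, then a duplicate retest at 5 µM averaging 50% or more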;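 further: plate controls were cells with TRAIL plus DMSO for no effect and medium-only wells lacking cells for full effect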
# SENP7 block = blocks the human protease SENP7; recombinant SENP7, Z-RLRGG-aminoluciferin luminescence, 40 min; inhibition, % at 5 µM; AID 434973; 330,000 tested, 1.5% active;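 active means inhibition above about 50% at the single test dose, limit read from the data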;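 further: plate controls were DMSO with enzyme for no effect and no enzyme buffer wells for full effect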
# Target sequence (Q9BQF6 706-1050 limits assumed): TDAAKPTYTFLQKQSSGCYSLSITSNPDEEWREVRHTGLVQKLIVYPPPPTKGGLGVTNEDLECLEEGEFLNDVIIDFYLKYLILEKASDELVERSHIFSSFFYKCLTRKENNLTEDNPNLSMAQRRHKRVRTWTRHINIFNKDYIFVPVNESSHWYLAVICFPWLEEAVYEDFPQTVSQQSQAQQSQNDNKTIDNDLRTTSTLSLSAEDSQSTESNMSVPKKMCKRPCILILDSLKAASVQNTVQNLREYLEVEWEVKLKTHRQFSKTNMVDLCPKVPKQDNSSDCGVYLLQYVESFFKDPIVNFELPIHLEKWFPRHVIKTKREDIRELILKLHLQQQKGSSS
# SENP8 confirm = confirmation of human SENP8 protease inhibitors. shares compounds with SENP7 block. Recombinant SENP8, Z-RLRGG-aminoluciferin luminescence, 60 min. inhibition, % at 12.5 µM. 6,200 tested, 40% active. AID 488912;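 active means mean inhibition across replicates above about 50%, limit read from the data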
# SENP6 confirm = confirmation of human SENP6 protease inhibitors. 6,200 tested, 58% active. shares compounds with SENP7 block. recombinant SENP6, Z-RLRGG-aminoluciferin luminescence. inhibition, % at 12.5 µM
# SENP7 confirm = human SENP7 inhibition, confirmed. shares compounds with SENP7 block. recombinant SENP7, Z-RLRGG-aminoluciferin luminescence, 40 min. inhibition, % at 12.5 µM. 6,200 tested, 69% active. AID 488917
# Casp3 SENP sel = inhibits human caspase-3 in SENP selectivity test; inhibition, % at 12.5 µM; AID 488918; 6,200 tested, 60% active; purified caspase-3, Z-DEVD-aminoluciferin luminescence, 60 min; shares compounds with SENP7 block;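 active means mean inhibition above about 50%, limit read from the data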;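 further: plate controls were enzyme with DMSO for no effect and wells without caspase-3 for full effect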
# Target sequence (P42574 28-227 limits assumed): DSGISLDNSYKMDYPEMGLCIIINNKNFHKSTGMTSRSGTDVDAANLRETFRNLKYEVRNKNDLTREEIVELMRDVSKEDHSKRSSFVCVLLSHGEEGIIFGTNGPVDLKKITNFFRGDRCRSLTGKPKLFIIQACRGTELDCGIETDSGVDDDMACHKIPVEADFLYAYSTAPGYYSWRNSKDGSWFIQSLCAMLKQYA
# SENP luc ctr = luminescence interference (SENP counter-screen). shares compounds with SENP7 block. Pre-incubated SENP8/Z-RLRGG-aminoluciferin, luciferase luminescence interference. inhibition, % at 12.5 µM. 6,200 tested, 39% active. AID 488919;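 active means mean inhibition above about 50% when retested at one dose, limit read from the data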;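 further: plate controls were DMSO wells with completed reaction for no effect and substrate without enzyme for full effect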
# * hit, by the source's call; . = not tested or not shown.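 How the source made its calls, unless noted: active means mean inhibition above about 50% in the one-dose retest (limit read from the data); inactive means the rest.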
SMILES,SENP6 inh,SENP8 block-1,SENP8 block-2,TRAIL sens C8,PPC-1+TRAIL kill,SENP7 block,SENP8 confirm,SENP6 confirm,SENP7 confirm,Casp3 SENP sel,SENP luc ctr
CCc1ccc(NC(=O)Nc2ccon2)cc1,23,19,21,28,.,52*,42,35,70*,52*,44
Cc1c(C(=O)Nc2nc3ccccc3[nH]2)oc2ccc(Br)cc12,-28,-4,-158,12,18,48,.,.,.,.,.
COc1cccc(N=Cc2ccc(O)cc2O)c1,-12,-2,14,-14,-8,-3,.,.,.,.,.
CCN(CC)c1ccc(C=C2SC(=S)NC2=O)cc1,.,.,38,17,.,.,.,.,.,.,.
O=C(Nc1cccc(Cl)c1)c1ccc2ncsc2c1,57*,49,9,-4,.,62*,60*,60*,86*,51*,68*
COc1ccc2nc(Nc3ccccc3)sc2c1,56*,70*,-1,52*,49,84*,88*,88*,98*,61*,84*
O=C(NNC(=S)Nc1ccccc1Cl)c1ccccc1Br,73*,73*,13,-4,.,67*,44,41,22,13,30
CCOC(=O)c1ccc(OCc2nc(-c3cccs3)no2)cc1,35,19,17,25,8,4,.,.,.,.,.
COc1ccc(NC(=O)c2ccc(N3CCCC3=O)cc2)cc1Cl,24,-8,5,10,.,54*,-6,-1,4,6,0
Oc1[nH]c2ccccc2c1C=Nc1ccc2c(c1)OCO2,86*,76*,-5,23,33,1,67*,88*,99*,83*,27
NC(=O)NC[C@@H]1CC[C@@H](Cc2ccc(-c3ccccc3)cc2)O1,.,.,1,-4,.,14,.,.,.,.,.
COc1ccc(/C=C2\SC(=O)N(CCCC(=O)Nc3ccc(C(=O)O)cc3)C2=O)cc1,.,.,11,4,.,.,.,.,.,.,.
CN(C)S(=O)(=O)Oc1cccc(C(=O)Nc2ccc(Cl)c(Cl)c2)c1,64*,55*,5,22,8,38,11,67*,86*,15,10
O=c1[nH]c2ccccc2nc1/C=C/c1ccc(O)cc1,93*,93*,-385,36,12,92*,97*,98*,102*,92*,83*
CC(C)(C)c1ccc(CC(=O)N2CCC2(C)C(=O)N2CCCCC2)cc1 (stereo unspecified),.,.,9,13,.,.,.,.,.,.,.
O=C(O)c1ccc(N/N=C2/CCCc3ccccc32)cc1,71*,48,-19,33,-8,17,71*,68*,84*,73*,58*
O=C1c2ccccc2-c2nc3ccccc3cc21,91*,86*,14,48,.,90*,0,88*,99*,86*,70*
C=C(C)Cn1c2ccc(NC(=S)NCc3ccccc3F)cc2c(=O)n1C,.,.,-487,-9,.,.,.,.,.,.,.
Cc1cccc(COc2ccccc2C(=O)OCC(=O)N(C)c2c(N)n(Cc3ccccc3)c(=O)[nH]c2=O)c1,-4,3,3,12,.,-7,.,.,.,.,.
Cc1ccc(NC(=O)c2scc3c2CCCC3)cc1,91*,2,8,9,7,85*,-10,-7,19,8,31
COC(=O)c1ccc(NC(=O)c2cc3sccc3n2C)cc1,.,.,-187,2,9,.,.,.,.,.,.
CC(=O)Nc1ccc(C(=O)COC(=O)C2CC2)c(F)c1,-2,-1,-2,0,.,-7,.,.,.,.,.
CC(=O)N1CCc2cc([N+](=O)[O-])ccc21,.,.,31,-12,.,.,.,.,.,.,.
O=C(Nc1c(-c2ccc3c(c2)OCO3)[nH][nH]c1=O)c1ccc2c(c1)OCO2,.,.,-91,-21,.,.,.,.,.,.,.
CCN(CC(=O)Nc1ccc(NC(C)=O)cc1)C(=O)c1ccc(C(=O)c2ccccc2)cc1,-3,-5,6,-12,.,-3,.,.,.,.,.
SMILES,SENP6 inh,SENP8 block-1,SENP8 block-2,TRAIL sens C8,PPC-1+TRAIL kill,SENP7 block,SENP8 confirm,SENP6 confirm,SENP7 confirm,Casp3 SENP sel,SENP luc ctr
O=c1c(-c2ccc(Cl)cc2)c[nH]n1-c1ccccc1,54*,42,-6,24,.,6,22,38,48,66*,7
CSc1ccccc1C(=O)Nc1ccc2c(c1)CCC2,52*,42,6,-5,.,49,47,44,77*,-6,54*
Cn1cnnc1SCC(=O)Nc1ccc(S(N)(=O)=O)cc1,1,-4,-13,-4,.,-4,.,.,.,.,.
CCCCCCCNC(=O)C1(CC2CC(c3ccc(Cl)cc3)=NO2)CCN(C(=O)Cc2ccc(F)cc2)CC1 (stereo unspecified),-11,0,12,22,.,-4,.,.,.,.,.
Cc1cccc(NC(=O)c2cccc(NC(=O)c3ccccc3)c2)n1,15,4,12,-19,.,1,.,.,.,.,.
CCOc1ccc(/C=N/NC(=O)c2ccc(Cn3cc(Br)cn3)o2)cc1,55*,3,-48,9,19,8,22,17,57*,23,50
Cc1ccc(-c2nc3sc4c(c3c(=O)n2N)CCCC4)cc1,72*,36,-30,28,26,54*,9,66*,88*,41,17
Cc1ccc(S/C=C\C(=O)c2ccccc2)cc1,87*,82*,15,55*,2,92*,6,90*,79*,64*,55*
Cc1cccc(C(=O)O/N=C/c2c(Cl)n(C)c3ccccc23)c1,-3,-5,0,8,-4,4,.,.,.,.,.
Cc1nnc(SCC(=O)Nc2ccccc2NC(=O)CSc2nnc(C)s2)s1,3,0,13,4,24,10,.,.,.,.,.
Cc1ccc(C(=O)c2ccc(C)cc2)cc1,-25,-11,12,-6,19,8,.,.,.,.,.
CCOc1ccc(N=Nc2c(=O)[nH]n3c(=O)cc(C)[nH]c23)cc1,96*,92*,38,37,30,95*,97*,98*,102*,98*,93*
